# Data as given in the supplement of paper PMC6555819.
# Test system: LXRa:RXRa (NR concentration 270 nM, RXRa partner concentration 90 nM)
# Assay: PBM binding z-score (relative to random genomic background probes); higher = stronger binding; sequences stand for … in GC…GCGATTGACAGCGTAGAATGAAGG
# In short: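 On custom Agilent 4×180K arrays, double-stranded probes with 34-nt variable regions carried direct-repeat seeds, single-nucleotide variants, half-site ablations or random human genomic background. Ligand-free nuclear receptor dimers were applied for 1 h, and binding was read with antibodies against each partner (one per run). Binding z-scores come from regression-normalized fluorescence, with the random background probes as reference.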
row,Sequence,PBM binding z-score
1,TGTCAAAGTTCAAAGGTAATGTAAGTATCCACAC,6.2
2,GCTTGTAGATCTAGGTTAAGAAAGACTAAGCTAA,-0.228
3,TCTAGTTGGTCACGGAGGTCACATACGACGGGTA,3.35
4,TGAATGAGGTTAAAGATCAGCGAACGTGGCGTCG,2.46
5,TCTTGTACATCAATAGAGGTTAAGAAAGTGCGCT,3.49
6,GGAACGCGGGCAAGTTGATAGCAGAGTTTGATGG,-0.548
7,AGTCAAAGTTCAGGACGAGGTAACGGAAAGCACG,3.93
8,ACAGACAGGTGAGAGAAGGTAACTCAGCTGGACG,-0.0792
9,TCATATAGGTAAATGCTAGGGGAAAGTCCGATCT,0.949
10,CCTTACGGGTCACTCCAGGTTATTGCATCGGAGT,7.62
11,GCAGACAGGAGAAACGCAGGTAACTCAGGGTGGC,-0.393
12,CCGAGTACGTTATGGGGCATTCAGGCAACGGTGA,-0.442
13,TCGAGTAGGCTAGTCGGGGCATTCAGCCAACATA,-0.611
14,CCAGACAGGTGAAAGGTAACTCAGTCTGGTACGC,0.861
15,CTCGAAAGGTCGGTTGAGGTGAGGATACGGATAA,1.84
16,TTACCAAGGTGAAGGTAGTTGATCCCTCTGTAGA,0.286
17,CCGACCGGGGCATAAGGTTACCATAAGCCAGCCC,1.92
18,CATACAGGGTCAGCTCGGCCAGAGTAGGGACGGC,2.91
19,ACTTGTTGGTCAGCTGAGGTCACACACAATTCGG,3.31
20,CCTGCTAGGTAATGGTCAGCTAATCTACAGTATG,-0.438

row,Sequence,PBM binding z-score
1,CGTCCAGGGTCATAGGAGGTCAGTGAAGACAGAT,7.25
2,CCTTACGGTTCACTCCAGGTTATAGCATCGGAGT,6.46
3,AGTCAGAGTTCAGGACGAGGTAACGTAAAGCACG,3.51
4,TCAGACAGGCGAAGGTAACTCAGGTACGCAGTCG,1.16
5,CGCCCAAGGTCAGAGAGGTCAGTGAATGCCGAGT,4.89
6,GCATATAGGTAATACAAAGTGAAAGTCCGATTGT,-0.368
7,CGAACTAGATCATCCAGGACAGTGAATACATTGA,-0.152
8,CTACCAAGGTGAACAAGGTGGTTGATTACTATTC,0.0424
9,ACATACGGGTCAACGAGGTTATAGCACGCGTATA,4.74
10,CGTCCAAGGTCAAGGTCAGTAAAAGAGACTCGAA,5.66
11,GCGACTGGGGCATCAGCAGGTAACCATAACTTAA,-0.254
12,ATATGTAGATTAGCTGGGGTCATTCAGACTAGGC,3.51
13,ACTAGTTGGTCAGCTGAGGTCCCACACAATTCGG,-0.375
14,AGAGTGAGGTTATACGTAGATCAGGGAAGAAAGT,2.18
15,GCTAGCAGGCCATTTGGGGCACTCAATGACGGGC,-0.719
16,GCTAGTTGGTCAGGAAAAGGTCACACACCGGTCG,3.85
17,CCGACTGGGGCATAAGGTTACCACAAGCCAGCCC,1.28
18,ACTAGTTGGTCAGCAGAGGTCACACACAATTCGG,4.71
19,TCTTGTAGATCAAAGGTTAAAAAAGCCGAAGCCT,2.35
20,CCGACTGGTGCATAAGGTTACCATAAGCCAGCCC,1.78
